Results on 15 compounds are retold here after PubChem BioAssay.

Test [1] relates to PRMT1 (protein arginine N-methyltransferase 1). As to the kind of experiment: PRMT1 binders on small-molecule microarrays, primary screen, biochemical, small-molecule microarray, 635 nm fluorescence (AID 1088).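 Further: binding of Prmt1 protein to compounds spotted on small-molecule microarray slides.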 The settings on record: small-molecule microarray binding, higher = more signal.
Test [2] can be described thus: yeast growth modulation, basal conditions, primary screen, YJM789 clinical isolate, OD600, 24 h (AID 1089).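 Further: growth of clinical yeast isolate S. cerevisiae YJM 789 seeded 1000 cells per well; test concentration not given here.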 The settings on record: S. cerevisiae YJM789 growth, higher = more signal, called active from +8 up or from −8 down.
A short description of test [3]: fission yeast growth modulation, primary screen, strain 972, OD600, 24 h, no modulator (AID 1090).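 Further: basal condition with compound alone and no growth modifier present; test concentration not given here.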 The settings on record: S. pombe 972 growth, higher = more signal, called active from +8 up or from −8 down.
Test [4] can be described thus: S. cerevisiae growth modulation with rapamycin, primary screen, strain BY4716, OD600, 96 h (AID 1091). Further: test concentration not given here. The settings on record: higher = more signal, called active from +8 up or from −8 down.
The target in test [5] is Torsin-1A-interacting protein 2 (Homo sapiens) (UniProt Q8NFQ8). Kind of test: LULL1 binders on small-molecule microarray, primary screen, cell lysate, human LULL1 lysate, 635/667 nm fluorescence (AID 1092).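 Further: probe is lysate of COS7 cells overexpressing human LULL1; score merges per-feature 667 nm fluorescence with signal-to-noise.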 The settings on record: hLULL1 lysate binding, 635 nm fluorescence, higher = more signal.
Chain of Torsin-1A-interacting protein 2 (Homo sapiens) (Q8NFQ8 whole entry, looked up): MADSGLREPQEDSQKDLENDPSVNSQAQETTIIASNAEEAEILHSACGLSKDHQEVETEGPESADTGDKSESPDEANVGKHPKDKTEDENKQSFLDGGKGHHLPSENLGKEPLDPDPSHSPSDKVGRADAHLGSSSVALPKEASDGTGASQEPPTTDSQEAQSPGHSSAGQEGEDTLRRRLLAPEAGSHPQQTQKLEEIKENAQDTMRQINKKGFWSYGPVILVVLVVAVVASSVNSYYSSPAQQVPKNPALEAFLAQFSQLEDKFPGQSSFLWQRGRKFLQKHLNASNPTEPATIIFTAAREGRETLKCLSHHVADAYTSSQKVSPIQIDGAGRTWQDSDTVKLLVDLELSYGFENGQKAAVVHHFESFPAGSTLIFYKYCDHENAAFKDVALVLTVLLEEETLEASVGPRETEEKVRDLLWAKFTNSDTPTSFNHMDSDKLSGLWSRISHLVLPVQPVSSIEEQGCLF
A short description of test [6]: E. coli growth modulation, two-sided OD650, primary screen, E. coli filamentation project, strain DRC41, 24 h (AID 1093).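 Further: MC1000 strain lacking acrAB efflux and sulA so SOS filamentation is blocked; test concentration not given here.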 The settings on record: OD650, 24 h, higher = more signal, called active from +8 up or from −8 down.
Test [7] in a line: small-molecule microarray binders of probe aLefty2, primary screen, biochemical, biotinylated probe, 635/667 nm fluorescence (AID 1094).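 Further: score merges spot fluorescence near 667 nm with spot signal-to-noise ratio.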 The settings on record: higher = more signal.
Test [8] relates to Noggin (protein binding on small-molecule microarray). As to the kind of experiment: Noggin binders on small-molecule microarray, primary screen, biochemical, 635/667 nm fluorescence (AID 1095).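 Further: score merges 667 nm feature fluorescence with signal to noise over triplicate slides.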 The settings on record: 635 nm fluorescence, higher = more signal.
Test [9] concerns the target Neurogenic locus notch homolog protein 3 (Homo sapiens) (UniProt Q9UM47). Kind of test: NOTCH3 binders on small-molecule microarray, primary screen, biochemical, 635/667 nm fluorescence (AID 1096). The settings on record: NOTCH3 binding, 635 nm fluorescence, higher = more signal.
The nature of test [10]: small-molecule microarray binders of probe aEGFR, primary screen, biochemical, biotinylated probe, 635/667 nm fluorescence (AID 1097).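 Further: probe is a biotinylated anti-EGFR antibody binding compounds printed on slides; score combines fluorescence near 667 nm and signal to noise of each spot.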 The settings on record: higher = more signal.

Active and inactive are the calls of the source.

Chain of Neurogenic locus notch homolog protein 3 (Homo sapiens) (Q9UM47 whole entry, looked up): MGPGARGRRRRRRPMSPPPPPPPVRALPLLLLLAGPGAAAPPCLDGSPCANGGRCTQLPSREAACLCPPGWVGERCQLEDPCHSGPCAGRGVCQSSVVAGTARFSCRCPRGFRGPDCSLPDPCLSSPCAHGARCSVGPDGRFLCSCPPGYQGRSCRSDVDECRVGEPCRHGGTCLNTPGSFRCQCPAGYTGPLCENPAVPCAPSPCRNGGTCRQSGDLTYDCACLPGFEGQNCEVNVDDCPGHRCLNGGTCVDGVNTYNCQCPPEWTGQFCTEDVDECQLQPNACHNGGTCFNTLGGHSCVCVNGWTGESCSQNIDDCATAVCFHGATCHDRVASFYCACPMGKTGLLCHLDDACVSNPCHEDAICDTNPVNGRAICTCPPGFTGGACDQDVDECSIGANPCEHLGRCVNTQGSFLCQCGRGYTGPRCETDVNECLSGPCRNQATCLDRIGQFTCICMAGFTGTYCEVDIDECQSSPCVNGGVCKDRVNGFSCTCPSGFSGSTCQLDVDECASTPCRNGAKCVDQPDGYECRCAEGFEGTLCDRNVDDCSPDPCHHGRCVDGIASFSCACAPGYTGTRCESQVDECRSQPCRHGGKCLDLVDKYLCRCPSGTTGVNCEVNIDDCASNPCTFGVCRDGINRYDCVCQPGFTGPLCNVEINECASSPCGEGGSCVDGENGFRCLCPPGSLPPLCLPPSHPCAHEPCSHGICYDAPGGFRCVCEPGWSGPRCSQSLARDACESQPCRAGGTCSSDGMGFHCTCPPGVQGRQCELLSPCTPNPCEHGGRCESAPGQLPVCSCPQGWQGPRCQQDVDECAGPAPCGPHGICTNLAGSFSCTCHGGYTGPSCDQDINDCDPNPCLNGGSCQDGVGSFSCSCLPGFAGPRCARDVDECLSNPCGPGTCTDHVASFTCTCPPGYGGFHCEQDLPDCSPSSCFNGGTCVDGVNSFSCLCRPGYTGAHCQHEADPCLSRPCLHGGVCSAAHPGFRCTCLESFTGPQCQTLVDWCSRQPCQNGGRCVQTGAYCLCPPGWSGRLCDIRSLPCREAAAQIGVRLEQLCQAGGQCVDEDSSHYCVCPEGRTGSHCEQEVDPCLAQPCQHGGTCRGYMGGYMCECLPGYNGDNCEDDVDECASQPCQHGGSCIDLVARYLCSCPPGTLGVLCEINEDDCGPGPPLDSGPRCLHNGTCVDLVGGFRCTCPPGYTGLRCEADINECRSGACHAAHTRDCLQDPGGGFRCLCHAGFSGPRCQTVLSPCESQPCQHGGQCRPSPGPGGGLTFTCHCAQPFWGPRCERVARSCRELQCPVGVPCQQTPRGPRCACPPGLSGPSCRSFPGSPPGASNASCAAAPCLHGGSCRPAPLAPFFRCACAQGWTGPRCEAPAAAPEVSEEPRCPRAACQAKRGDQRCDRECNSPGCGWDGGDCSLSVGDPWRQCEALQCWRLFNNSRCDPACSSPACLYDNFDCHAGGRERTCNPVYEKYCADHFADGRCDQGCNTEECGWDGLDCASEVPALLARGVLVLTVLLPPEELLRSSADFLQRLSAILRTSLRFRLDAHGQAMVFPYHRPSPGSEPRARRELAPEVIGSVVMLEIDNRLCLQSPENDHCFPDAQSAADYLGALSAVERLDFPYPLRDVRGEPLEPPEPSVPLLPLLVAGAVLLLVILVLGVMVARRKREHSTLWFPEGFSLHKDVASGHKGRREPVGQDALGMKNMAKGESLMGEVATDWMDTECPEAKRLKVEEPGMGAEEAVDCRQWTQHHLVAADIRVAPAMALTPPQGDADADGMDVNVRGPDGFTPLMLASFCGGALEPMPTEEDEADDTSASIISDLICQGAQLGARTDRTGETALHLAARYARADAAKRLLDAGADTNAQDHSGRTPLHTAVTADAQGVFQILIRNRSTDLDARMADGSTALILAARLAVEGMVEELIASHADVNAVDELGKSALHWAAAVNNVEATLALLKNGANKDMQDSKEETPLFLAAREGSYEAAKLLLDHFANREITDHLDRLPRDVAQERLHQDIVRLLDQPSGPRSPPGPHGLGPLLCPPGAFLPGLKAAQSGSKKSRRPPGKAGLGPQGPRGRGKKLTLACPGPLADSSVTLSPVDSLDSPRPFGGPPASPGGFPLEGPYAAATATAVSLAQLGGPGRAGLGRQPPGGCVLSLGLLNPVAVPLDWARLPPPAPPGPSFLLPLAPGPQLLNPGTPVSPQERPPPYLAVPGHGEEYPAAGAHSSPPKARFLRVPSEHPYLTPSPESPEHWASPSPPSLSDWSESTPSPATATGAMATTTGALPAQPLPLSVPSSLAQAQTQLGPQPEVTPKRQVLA

With `O=C1OCC=C[C@H]2OC34C=CCN(c5ccc6ccccc6c5)C(=O)[C@H]3N(CCCCCO)C(=O)[C@@H]4[C@@H]12` (stereo not given in full), the composite z-score in test [1] is -0.6; in test [5] it was 3.68; in [7], 0.306; in [8] it was -1.65; in test [9] it was -1.04; in [10], -0.177. Further, the z-score in test [2] is -0.594 (inactive); in [3] it was -0.955 (inactive); in [4] it was -0.515 (inactive); in test [6], 0.198 (inactive).
Turning to `CCOC(=O)C[C@H]1[C@H](OC(=O)c2ccc(C(=O)c3ccccc3)cc2)[C@@H](NC(=O)CC(C)C)c2cc(OCCCO)ccc2N1C(=O)Cc1ccc(OC)cc1`, the composite z-score in [1] was 0.451; in [5], 0.663; in [7] it was 0.0351; in [8], -0.114; in test [9] it was 0.477; in test [10], -0.0585. The z-score was 0.247 (inactive) in [2], 0.22 (inactive) in [3], 0.265 (inactive) in test [4] and -0.113 (inactive) in test [6].
Consider `CN(C)C(=O)[C@@]1(Cc2ccccc2)COC(c2ccc(OCCCO)cc2)=N1`, for which the composite z-score in test [1] is 0.243; in [5] it was 2.87; in test [7], 0.137; in test [8] it was -0.955; in test [9] it was -0.451; in [10], 0.0005. For the same compound, the z-score was -0.0054 (inactive) in test [2], -4.61 (inactive) in [3], -1.59 (inactive) in test [4] and 1.31 (inactive) in test [6].
As to `[N-]=[N+]=Nc1ccccc1C[C@@]1(C(=O)O)N=C(c2ccc(OCCCO)cc2)O[C@@H]1c1ccccc1N=[N+]=[N-]`, the composite z-score in test [1] was 1.39; in [5] it was 3.04; in [7], 0.255; in test [8] it was -0.414; in test [9], 1.09; in test [10], 0.0998. Also, the z-score in test [2] was -1.05 (inactive); in test [3], -0.613 (inactive); in test [4], -1.67 (inactive); in [6], -0.679 (inactive).
On to `O=C(NCC(O)CO)[C@@]1(CCS(=O)(=O)c2ccccc2)COC(c2ccc(OCCCO)cc2)=N1` (stereo not given in full), for which the composite z-score worked out at 0.797 in [1]; 3.86 in test [5]; 0.362 in test [7]; 0.481 in [8]; 0.79 in test [9]; 0.473 in test [10]. Also, the z-score was 0.257 (inactive) in test [2], -0.197 (inactive) in [3], 0.648 (inactive) in test [4] and 0.671 (inactive) in [6].
Regarding `Cc1ccc(S[C@]2(C(=O)NC(C)C)CC(=O)N(Cc3ccccc3Cl)[C@@H]2c2ccc(CO)cc2)cc1`, the composite z-score was -0.577 in [1]; 2.06 in test [5]; 0.0425 in test [7]; -0.82 in test [8]; -0.452 in [9]; -0.227 in test [10]. Also, the z-score is -0.651 (inactive) in [2], -1.13 (inactive) in [3], -0.072 (inactive) in test [4] and -1.29 (inactive) in test [6].
`CC(C)OC(=O)CC(=O)CC(O)c1ccc([N+](=O)[O-])cc1` (stereo not given): the composite z-score was 0.65 in test [1]; 1.27 in test [5]; 0.0416 in test [7]; -0.0624 in [8]; 0.422 in [9]; -0.213 in test [10]. The z-score in test [2] was -0.0857 (inactive); in test [3], -0.26 (inactive); in [4] it was -0.34 (inactive); in [6], -0.215 (inactive).
As to `C=CCOC(=O)[C@H]1[C@@H]2C(=O)O[C@@H](c3ccccc3)[C@@H](c3ccccc3)N2[C@@H](c2ccc(OCCOC(=O)[C@H]3C[C@H]4C(=O)N[C@@H](CCCCNC(C)=O)C(=O)N4[C@H]3c3cccc(OCCO)c3)cc2)[C@]12C(=O)Nc1ccc(I)cc12`, the composite z-score was 1.55 in [1]; 2.18 in [5]; -0.431 in test [7]; 1.87 in test [8]; 1.1 in test [9]; -0.336 in test [10]. For the same compound, the z-score was 1.15 (inactive) in test [2], 1.14 (inactive) in test [3], 4.54 (inactive) in test [4] and 1.44 (inactive) in test [6].
Regarding `COc1ccc([Si](C)(C)[C@H]2[C@H](CC(=O)N3Cc4ccccc4C[C@H]3CO)O[C@@]3(C(=O)N(Cc4ccc(N5C(=O)c6cccc7cccc5c67)cc4)c4ccccc43)[C@@H]2C)cc1`, the composite z-score in test [1] is 1.56; in test [5], 2.7; in [7] it was -0.178; in [8], 1.14; in test [9] it was 1.15; in test [10], -0.027. Also, the z-score in [2] was -0.823 (inactive); in test [3], 1.17 (inactive); in [4], 2.88 (inactive); in test [6], 0.489 (inactive).
Take `COC(=O)C1N=C(c2ccc(OCCCO)cc2)N(c2ccccc2)O1` (stereo not given): the composite z-score was determined as 0.433 in [1]; 2.07 in test [5]; 0.156 in [7]; 0.981 in [8]; 0.698 in test [9]; 0.271 in [10]. Besides, the z-score in test [2] was -0.686 (inactive); in test [3], -1.16 (inactive); in test [4], -0.417 (inactive); in test [6], 0.267 (inactive).
With `CN(C)C(=O)[C@@]1(Cc2ccccc2N=[N+]=[N-])N=C(c2ccc(OCCCO)cc2)O[C@H]1c1ccccc1`, the composite z-score in test [1] was 1.57; in [5] it was 3.38; in test [7], 0.58; in [8] it was -0.125; in test [9], 1.12; in test [10], 0.35. For the same compound, the z-score was 0.687 (inactive) in test [2], -4.17 (inactive) in test [3], 1.23 (inactive) in test [4] and 0.1 (inactive) in [6].
For `C=C[C@@H](OC)[C@H](OC(=O)Nc1ccc(SC)cc1)c1ccc(OCCO)cc1`, the composite z-score was 1.13 in test [1]; 2.11 in test [5]; -0.057 in [7]; 0.822 in [8]; 0.82 in [9]; -0.039 in test [10]. Moreover, the z-score in test [2] was 0.456 (inactive); in test [3], -0.675 (inactive); in test [4] it was 0.0094 (inactive); in [6], 0.0144 (inactive).
As for `Cc1ccccc1C(O)C1C=CC2C(=O)NC(=O)C2N1Nc1ccc(Cl)cc1Cl` (stereo not given), the composite z-score in [1] is 0.528; in [5], 2.27; in test [7], 0.106; in test [8], 0.287; in [9], 0.765; in test [10], -0.125. For the same compound, the z-score is -2.09 (inactive) in [2], -2.81 (inactive) in [3], 0.797 (inactive) in test [4] and -1.24 (inactive) in test [6].
For `CCOC(=O)C1=CCC(c2ccccc2)N(S(=O)(=O)c2ccc([N+](=O)[O-])cc2)C1` (stereo not given), the composite z-score is -0.411 in test [1]; 1.33 in [5]; -0.0081 in test [7]; -0.578 in test [8]; 0.0968 in test [9]; 0.0506 in [10]. In addition, the z-score in test [2] was 0.687 (inactive); in [3], 0.668 (inactive); in [4] it was 1.25 (inactive); in test [6], -0.319 (inactive).
With `COc1cccc(/C=C(\C#N)C(=O)Nc2c(C)n(C)n(-c3ccccc3)c2=O)c1`, the composite z-score is 0.564 in test [1]; 2.66 in test [5]; 0.0852 in test [7]; 0.161 in test [8]; 0.539 in [9]; -0.0828 in [10]. Besides, the z-score was -1.58 (inactive) in [2], -0.958 (inactive) in test [3], -0.978 (inactive) in test [4] and -0.23 (inactive) in [6].
